Source: PubChem (The Scripps Research Institute Molecular Screening Center)
Only some compounds are listed: those with a hit (about 4.1% of all), similar ones and a draw of the others.
DAX1 inh-1 – inhibitors of human orphan nuclear receptor DAX1 (NR0B1); HEK293 Gal4-DAX1 luciferase reporter, luminescence; inhibition, % at 6.75 µM; actives 0.99% (n = 340,000); AID 504766;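 active means inhibition above the mean over all tested compounds plus 3 SD, cut at about 4.2% in these data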;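 further: inhibition shows as a rise in luminescence from relieved DAX1 repression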
Target sequence (P51843 207-470 limits assumed): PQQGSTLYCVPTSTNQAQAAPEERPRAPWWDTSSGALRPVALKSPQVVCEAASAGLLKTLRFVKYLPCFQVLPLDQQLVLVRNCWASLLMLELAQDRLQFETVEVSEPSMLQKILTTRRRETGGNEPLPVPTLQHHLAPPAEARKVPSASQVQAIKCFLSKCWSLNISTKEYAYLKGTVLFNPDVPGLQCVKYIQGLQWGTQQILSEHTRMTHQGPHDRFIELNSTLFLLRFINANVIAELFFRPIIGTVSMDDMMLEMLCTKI
hgDAF-12 ag – hgDAF-12 agonism, primary luciferase screen | actives 1.8% (n = 370,000) | HEK293 GAL4-hgDAF12 UAS-luciferase reporter, agonist luminescence; normalized to butyrate control | activation, % at 6.8 µM;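 active means activation above a cutoff set at the mean of all screened compounds plus 3 SD, cut at about 10% in these data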
ssDAF12 agonist – S. stercoralis DAF-12 activation, primary screen; HEK293 ssDAF-12/GRIP1 lit1-tk-luc reporter, luminescence; % of 3 µM dafachronic acid response; activation, % at 6.8 µM; AID 652126; actives 1% (n = 370,000);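 active means activation above the mean over all tested compounds plus 3 SD, cut at about 0.9% in these data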
hcDAF-12 act – activators of H. contortus DAF-12 nuclear receptor; AID 652067; actives 1.4% (n = 370,000); activation, % at 6.8 µM; HEK293 hcDAF-12 lit1-tk-luc reporter, luminescence; 0% DMSO, 100% Δ7-dafachronic acid;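 active means activation above the mean of all tested compounds plus 3 SD, cut at about 5.5% in these data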
DAX1 inh-2 – blocks DAX1 repression of SF-1 activated StAR promoter | HEK293T StAR-luciferase reporter, SF-1/DAX-1 repression relief | inhibition, % at 6.8 µM | actives 1.1% (n = 370,000) | AID 652010;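 active means inhibition above the mean over all tested compounds plus 3 SD, cut at about 3.6% in these data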;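 further: higher inhibition means more luminescence from relief of DAX-1 repression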
hgDAF12 conf – confirmation of H. glycines DAF-12 agonists; shares compounds with hgDAF-12 ag; HEK293 GAL4-hgDAF12 luciferase reporter, agonist mode; percent of butyrate response; activation, % at 6.8 µM; actives 80% (n = 3,300); AID 743050;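 active means mean activation over triplicate wells above the hit cutoff derived from the earlier primary screen, cut at about 11% in these data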
LXRb DAF12 ctr – activates human LXR-beta, counter-screen for DAF-12 agonists; shares compounds with hgDAF-12 ag; HEK293 Gal4-LXR luciferase reporter, 24 h; activation, % at 6.8 µM; 3,300 tested, under 10 active; AID 743051;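 active means mean activation of the triplicate above a set limit carried over from the primary screen, none filed active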
Of the large screens only hits and unclear results are named; the others gave an inactive call (follow-up assays come after a bar, where shown).

CSc1ccc(-c2cc(=O)c3ccccc3o2)cc1	hgDAF-12 ag 17.5, ssDAF12 agonist 3.1, hcDAF-12 act 10.1, DAX1 inh-2 3.9 | hgDAF12 conf 17.7 | LXRb DAF12 ctr inactive
COc1cc(C2Nc3ccccc3C(=O)N2c2ccc(Cl)cc2)c(Cl)cc1OCC(=O)O (configuration not stated)	hgDAF-12 ag 14, DAX1 inh-2 4.0 | hgDAF12 conf inactive | LXRb DAF12 ctr inactive
CC(=O)NCCC(=O)Nc1nc2ccc(Oc3ccccc3)cc2s1	hgDAF-12 ag 21 | hgDAF12 conf 15 | LXRb DAF12 ctr inactive
CCC(C)(C)C(=O)N1CCc2cc(S(=O)(=O)N(C)Cc3ccco3)ccc21	none (no result: DAX1 inh-1)
CCN(CC)S(=O)(=O)c1cc(C(=O)OCC(=O)Nc2ccc(-c3nc4ccc(C)cc4s3)cc2)ccc1F	hgDAF-12 ag 16, ssDAF12 agonist 1.2 | hgDAF12 conf 19 | LXRb DAF12 ctr inactive
c1ccc2[nH]c3cc4ncnc4cc3nc2c1	none
Oc1ccccc1N1CCN(c2ccc3ccccc3n2)CC1	hgDAF-12 ag 15.6 | hgDAF12 conf 15.4 | LXRb DAF12 ctr inactive
Nc1ccccc1NC(=O)NC(=O)c1ccccc1	DAX1 inh-1 4.6, hgDAF-12 ag 16, ssDAF12 agonist 2.0 | hgDAF12 conf 16 | LXRb DAF12 ctr inactive
Cc1ccccc1-c1cc(=O)c2c(O)cccc2o1	none
CCC/C=N/NC(=O)c1cccc(Br)c1	hgDAF-12 ag 14 | hgDAF12 conf inactive | LXRb DAF12 ctr inactive
COc1ccc(Nc2nc(-c3cccnc3)cs2)c(OC)c1	none
O=c1oc2ccccc2cc1-c1cn2cccnc2n1	hgDAF-12 ag 14.3, DAX1 inh-2 4.1 | hgDAF12 conf 18.1 | LXRb DAF12 ctr inactive
COc1ccc(CN2CN3CCc4ccccc4C3CS2(=O)=O)cc1 (configuration not stated)	none (no result: DAX1 inh-1)
COc1ccc(N2Cc3ccccc3C2=O)cc1	hgDAF-12 ag 21 | hgDAF12 conf 16 | LXRb DAF12 ctr inactive
O=C(NC(=S)Nc1ccccc1)c1cccs1	DAX1 inh-1 4.5, hgDAF-12 ag 15 | hgDAF12 conf 17 | LXRb DAF12 ctr inactive
CCN(CC)Cc1c(C(=O)N/N=C/c2ccccn2)nnn1-c1nonc1N	none
O=[N+]([O-])c1cccnc1NCCNc1ncc(C(F)(F)F)cc1Cl	hgDAF-12 ag 14 | hgDAF12 conf 15 | LXRb DAF12 ctr inactive
Cc1nn(Cc2ccccc2Cl)c(Cl)c1C(=O)NCCc1ccccc1	hgDAF-12 ag 16.9, DAX1 inh-2 4.0 | hgDAF12 conf 15.1 | LXRb DAF12 ctr inactive
CC(=O)Nc1cccc(C(=O)N/N=C/c2ccccc2F)c1	hgDAF-12 ag 14, DAX1 inh-2 3.7 | hgDAF12 conf 20 | LXRb DAF12 ctr inactive
CN(CC1CCCN(CCc2ccccc2F)C1)C(=O)c1cc2ccccc2o1 (configuration not stated)	none
CCCCCOC(=O)c1[nH]c2c(c1C)C(=O)C(C(=O)OC)C(C)C2 (configuration not stated)	none
CC(=O)N1CCN(C(=O)c2ccc(-c3ccccc3Cl)o2)CC1	none
Cc1ccc(-c2nc3ccc(C)cn3c2Cc2cccc(F)c2)cc1	hgDAF-12 ag 15, DAX1 inh-2 3.6 (no result: DAX1 inh-1) | hgDAF12 conf inactive | LXRb DAF12 ctr inactive
CCn1ccc(C(=O)Nc2ccccc2Cl)n1	hgDAF-12 ag 14, DAX1 inh-2 4.3 | hgDAF12 conf 15 | LXRb DAF12 ctr inactive
COC(=O)c1[nH]c2c(c1C)C(=O)CC(c1ccccc1)C2 (configuration not stated)	none
CC(=NNC(N)=S)c1ccc2cc3c(cc2c1)OCO3	hgDAF-12 ag 25 | hgDAF12 conf 13 | LXRb DAF12 ctr inactive
O=C(CCc1ccccc1)N[C@H]1[C@@H](OC(=O)C2CC2)CCC[C@@]12C(=O)N(Cc1ccccc1)c1ccccc12	none (no result: DAX1 inh-1)
Cc1ccccc1-c1nnc(-c2cccc3ccccc23)o1	none
Cc1ccc(/C=N/NC(=O)c2ccoc2C)o1	hgDAF-12 ag 14 | hgDAF12 conf inactive | LXRb DAF12 ctr inactive
O=[N+]([O-])c1ccc(S(=O)(=O)NN=Cc2ccc3c(c2)OCO3)cc1	none
O=C(CSc1nc2ccccc2n1Cc1ccccc1)NN=C/C=C/c1ccccc1	none (no result: DAX1 inh-1)
O=C(Nc1ccc(Cl)cc1)C1C2C=CC3(O2)C1C(=O)N(CCCN1CCCCC1)C3C(=O)NC1CCCCC1 (configuration not stated)	none
COc1ccccc1CC(=O)NC1CCCCCC1	hgDAF-12 ag 13.2 | hgDAF12 conf inactive | LXRb DAF12 ctr inactive
COc1ccc(CCNC(=O)c2cc(-c3ccco3)on2)cc1OC	hgDAF-12 ag 14 | hgDAF12 conf 11 | LXRb DAF12 ctr inactive
O=C(CCN1C(=O)c2ccccc2C1=O)Nc1sc2c(c1C(=O)NCC1CCCO1)CCC2 (configuration not stated)	none
Cc1c(/C=N\NC(=O)c2cccc(F)c2)cnn1C	hgDAF-12 ag 15 | hgDAF12 conf inactive | LXRb DAF12 ctr inactive
CCC(=O)NC(=S)Nc1ccc(-c2nc3ccc(C)cc3s2)cc1	hgDAF-12 ag 17 | hgDAF12 conf 13 | LXRb DAF12 ctr inactive
CC(=O)Nc1sc(N/N=C\c2ccccc2Cl)nc1-c1cccs1	none
CC1Oc2ccccc2C=C1/C=N/NC(=O)c1ccccc1 (configuration not stated)	hgDAF-12 ag 14 | hgDAF12 conf inactive | LXRb DAF12 ctr inactive
COc1ccc(-c2c(C)nc3c(-c4ccccn4)cnn3c2N)cc1	hgDAF-12 ag 14 | hgDAF12 conf 11 | LXRb DAF12 ctr inactive
N#C/C(=C\c1ccc(OCc2cccc(C(=O)O)c2)cc1)C(=O)NCc1ccco1	hgDAF-12 ag 15, DAX1 inh-2 3.8 | hgDAF12 conf 18 | LXRb DAF12 ctr inactive
O=C(NCCc1ccccc1)c1cc(-c2ccco2)on1	hgDAF-12 ag 46, hcDAF-12 act 5.6 | hgDAF12 conf 53 | LXRb DAF12 ctr inactive
c1cncc(Nc2nc(-c3ccncc3)cs2)c1	none
c1cncc(-c2nnc(-c3cccs3)o2)c1	none
Cc1ccc2nc3c(c(N)c2c1)CCN3c1ccccc1	none
O=C(NCCc1c[nH]c2ccccc12)OCc1cn(Cc2ccc(F)c(F)c2)nn1	none (no result: DAX1 inh-1)
c1cc(-c2cc3c(o2)CCCC3OCCN2CCOCC2)cs1 (configuration not stated)	none (no result: DAX1 inh-1)
CCC(=O)Nc1ccc2c(c1)C(=O)c1ccccc1C2=O	hgDAF-12 ag 13, hcDAF-12 act 6.4, DAX1 inh-2 3.8 | hgDAF12 conf 16 | LXRb DAF12 ctr inactive
CC(C)n1cc(NC(=O)c2cc(-c3ccccc3)on2)cn1	hgDAF-12 ag 14 | hgDAF12 conf 16 | LXRb DAF12 ctr inactive
O=C(NC(=S)Nc1ccc2[nH]ncc2c1)c1ccccc1	none
